This passage reports inhibition results from ChEMBL document CHEMBL1961873, “Compounds: GSK PKIS; Assays: Nanosyn kinase panel” (2012).

The structures appear in SMILES notation.

Experiment [1] deals with Epidermal growth factor receptor (Homo sapiens), P00533 [T790M]. As to conditions: at 1 µM.
Experiment [2] deals with Epidermal growth factor receptor (Homo sapiens), P00533 [L858R,T790M]. The conditions noted are these: at 0.1 µM.
For experiment [3] the test system is unchanged. The conditions noted are these: at 1 µM.
The target in experiment [4] is Ephrin type-A receptor 2 (Homo sapiens) (UniProt P29317). The conditions noted are these: at 0.1 µM.
The target is the same in experiment [5]. The conditions noted are these: at 1 µM.
In experiment [6] the target is T1, Ephrin type-A receptor 3 (Homo sapiens) (UniProt P29320).
T1 sequence (whole entry): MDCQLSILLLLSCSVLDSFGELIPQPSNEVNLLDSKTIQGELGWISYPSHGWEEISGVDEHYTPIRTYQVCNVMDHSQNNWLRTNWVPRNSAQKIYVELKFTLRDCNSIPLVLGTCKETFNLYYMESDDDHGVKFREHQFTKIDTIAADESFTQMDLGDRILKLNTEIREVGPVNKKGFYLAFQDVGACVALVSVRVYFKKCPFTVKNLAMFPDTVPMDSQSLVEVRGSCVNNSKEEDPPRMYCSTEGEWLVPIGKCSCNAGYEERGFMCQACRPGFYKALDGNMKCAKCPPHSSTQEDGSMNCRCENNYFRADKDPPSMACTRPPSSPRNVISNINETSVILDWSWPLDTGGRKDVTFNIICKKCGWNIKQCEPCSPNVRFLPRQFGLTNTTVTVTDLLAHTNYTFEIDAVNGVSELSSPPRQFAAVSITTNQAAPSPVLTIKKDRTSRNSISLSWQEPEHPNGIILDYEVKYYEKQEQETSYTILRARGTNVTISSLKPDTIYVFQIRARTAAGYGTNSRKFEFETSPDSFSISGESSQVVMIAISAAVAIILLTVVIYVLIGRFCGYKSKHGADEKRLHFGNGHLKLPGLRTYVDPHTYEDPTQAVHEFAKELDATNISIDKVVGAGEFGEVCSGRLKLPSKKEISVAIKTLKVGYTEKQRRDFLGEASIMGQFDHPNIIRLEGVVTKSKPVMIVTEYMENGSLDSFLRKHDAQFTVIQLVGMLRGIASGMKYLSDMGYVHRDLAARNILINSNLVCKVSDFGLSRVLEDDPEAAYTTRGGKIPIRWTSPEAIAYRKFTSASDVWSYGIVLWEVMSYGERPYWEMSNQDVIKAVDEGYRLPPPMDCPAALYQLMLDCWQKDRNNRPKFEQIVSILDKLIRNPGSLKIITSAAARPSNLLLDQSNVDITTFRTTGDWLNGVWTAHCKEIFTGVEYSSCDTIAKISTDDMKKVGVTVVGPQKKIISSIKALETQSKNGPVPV
As to conditions: at 0.1 µM.

For experiment [7], the target named is T1, Ephrin type-A receptor 3 (Homo sapiens). The conditions noted are these: at 1 µM.
In experiment [8] the target is Ephrin type-A receptor 4 (Homo sapiens) (UniProt P54764). As to conditions: at 0.1 µM.
Experiment [9] has the same target. The conditions noted are these: at 1 µM.
Experiment [10] deals with T2, Ephrin type-B receptor 2 (Homo sapiens) (UniProt P29323).
T2 sequence (whole entry): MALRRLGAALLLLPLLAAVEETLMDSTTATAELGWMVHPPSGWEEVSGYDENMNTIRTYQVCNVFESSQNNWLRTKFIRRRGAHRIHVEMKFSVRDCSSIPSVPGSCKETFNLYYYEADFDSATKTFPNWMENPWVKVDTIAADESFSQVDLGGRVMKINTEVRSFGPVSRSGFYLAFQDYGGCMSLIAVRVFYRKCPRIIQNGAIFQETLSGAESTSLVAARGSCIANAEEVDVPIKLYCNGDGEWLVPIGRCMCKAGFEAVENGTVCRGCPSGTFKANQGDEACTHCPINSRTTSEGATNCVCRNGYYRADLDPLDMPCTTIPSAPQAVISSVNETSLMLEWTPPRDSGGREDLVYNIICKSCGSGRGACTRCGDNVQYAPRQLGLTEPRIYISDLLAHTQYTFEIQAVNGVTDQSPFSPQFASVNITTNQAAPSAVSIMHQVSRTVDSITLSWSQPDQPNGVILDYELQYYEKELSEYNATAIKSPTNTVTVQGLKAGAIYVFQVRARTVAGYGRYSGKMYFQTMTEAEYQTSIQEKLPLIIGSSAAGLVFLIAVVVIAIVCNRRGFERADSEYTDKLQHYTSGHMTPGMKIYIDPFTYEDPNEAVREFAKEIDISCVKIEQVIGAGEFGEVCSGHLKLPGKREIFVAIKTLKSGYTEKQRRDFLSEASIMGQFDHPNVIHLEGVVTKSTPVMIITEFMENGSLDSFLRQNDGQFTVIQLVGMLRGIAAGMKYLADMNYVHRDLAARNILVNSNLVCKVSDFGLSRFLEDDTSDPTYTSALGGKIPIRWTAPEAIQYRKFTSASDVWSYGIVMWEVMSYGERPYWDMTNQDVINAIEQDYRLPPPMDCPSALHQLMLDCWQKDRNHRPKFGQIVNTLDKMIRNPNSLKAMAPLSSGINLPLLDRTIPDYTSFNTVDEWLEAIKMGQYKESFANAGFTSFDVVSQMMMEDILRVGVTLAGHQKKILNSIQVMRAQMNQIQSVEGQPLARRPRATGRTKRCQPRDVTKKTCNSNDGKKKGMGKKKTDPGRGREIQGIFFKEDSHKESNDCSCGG
The conditions noted are these: at 0.1 µM.

The target of experiment [11] is T2, Ephrin type-B receptor 2 (Homo sapiens). The conditions noted are these: at 1 µM.
Experiment [12] addresses T3, Ephrin type-B receptor 3 (Homo sapiens) (UniProt P54753).
T3 sequence (whole entry): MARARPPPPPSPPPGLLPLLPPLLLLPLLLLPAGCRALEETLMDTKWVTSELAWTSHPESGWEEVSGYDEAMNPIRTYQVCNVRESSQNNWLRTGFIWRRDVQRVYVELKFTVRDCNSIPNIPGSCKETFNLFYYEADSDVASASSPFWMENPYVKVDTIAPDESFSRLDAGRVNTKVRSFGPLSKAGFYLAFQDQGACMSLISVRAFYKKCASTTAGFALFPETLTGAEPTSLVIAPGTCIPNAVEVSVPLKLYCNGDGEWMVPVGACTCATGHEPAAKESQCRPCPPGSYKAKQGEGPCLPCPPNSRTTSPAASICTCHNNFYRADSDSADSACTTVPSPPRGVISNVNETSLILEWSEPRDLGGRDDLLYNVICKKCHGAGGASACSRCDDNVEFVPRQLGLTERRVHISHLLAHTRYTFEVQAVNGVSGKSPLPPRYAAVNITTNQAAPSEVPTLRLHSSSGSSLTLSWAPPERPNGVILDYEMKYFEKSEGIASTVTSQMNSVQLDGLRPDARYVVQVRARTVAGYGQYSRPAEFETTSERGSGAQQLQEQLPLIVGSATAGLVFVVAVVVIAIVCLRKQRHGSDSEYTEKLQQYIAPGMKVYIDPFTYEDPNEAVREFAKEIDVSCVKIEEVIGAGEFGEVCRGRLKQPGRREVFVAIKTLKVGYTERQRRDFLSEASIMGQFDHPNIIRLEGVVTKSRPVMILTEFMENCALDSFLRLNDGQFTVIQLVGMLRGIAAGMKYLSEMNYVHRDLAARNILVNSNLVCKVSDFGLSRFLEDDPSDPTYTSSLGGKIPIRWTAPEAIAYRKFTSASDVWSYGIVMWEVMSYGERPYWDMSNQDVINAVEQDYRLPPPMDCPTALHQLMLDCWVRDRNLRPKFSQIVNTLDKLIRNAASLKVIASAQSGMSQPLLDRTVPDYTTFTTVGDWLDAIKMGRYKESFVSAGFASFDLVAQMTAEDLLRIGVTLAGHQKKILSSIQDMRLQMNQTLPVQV
The conditions noted are these: at 0.1 µM.

The target in experiment [13] is T3, Ephrin type-B receptor 3 (Homo sapiens). The conditions noted are these: at 1 µM.
For experiment [14], the target named is T4, Ephrin type-B receptor 4 (Homo sapiens) (UniProt P54760).
T4 sequence (whole entry): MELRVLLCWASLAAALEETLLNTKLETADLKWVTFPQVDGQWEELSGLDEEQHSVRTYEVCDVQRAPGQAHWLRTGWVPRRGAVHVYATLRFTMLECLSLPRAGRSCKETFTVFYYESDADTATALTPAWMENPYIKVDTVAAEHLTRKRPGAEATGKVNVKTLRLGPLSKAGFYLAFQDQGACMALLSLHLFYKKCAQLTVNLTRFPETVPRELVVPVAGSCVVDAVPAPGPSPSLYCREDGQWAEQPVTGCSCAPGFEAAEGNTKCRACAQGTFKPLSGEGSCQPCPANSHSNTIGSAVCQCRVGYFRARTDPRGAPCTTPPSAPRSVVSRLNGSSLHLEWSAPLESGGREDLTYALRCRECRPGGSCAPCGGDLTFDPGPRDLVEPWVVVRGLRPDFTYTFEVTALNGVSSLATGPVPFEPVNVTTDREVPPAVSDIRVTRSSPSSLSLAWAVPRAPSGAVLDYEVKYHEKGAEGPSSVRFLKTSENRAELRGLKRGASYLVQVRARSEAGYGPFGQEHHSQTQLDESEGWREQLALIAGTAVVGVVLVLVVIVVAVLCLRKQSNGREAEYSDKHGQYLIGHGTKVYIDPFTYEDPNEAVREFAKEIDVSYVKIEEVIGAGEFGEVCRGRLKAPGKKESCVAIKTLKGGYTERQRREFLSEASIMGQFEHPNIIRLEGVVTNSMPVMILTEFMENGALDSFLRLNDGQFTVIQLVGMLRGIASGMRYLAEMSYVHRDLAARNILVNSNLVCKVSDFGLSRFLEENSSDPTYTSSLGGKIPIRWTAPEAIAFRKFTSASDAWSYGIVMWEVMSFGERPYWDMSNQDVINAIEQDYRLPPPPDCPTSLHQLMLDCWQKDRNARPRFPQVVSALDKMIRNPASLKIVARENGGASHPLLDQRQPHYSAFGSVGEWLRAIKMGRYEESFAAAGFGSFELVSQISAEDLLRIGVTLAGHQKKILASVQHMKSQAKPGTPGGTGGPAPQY
As to conditions: at 0.1 µM.

The target of experiment [15] is T4, Ephrin type-B receptor 4 (Homo sapiens). As to conditions: at 1 µM.
Experiment [16] has as its target Receptor tyrosine-protein kinase erbB-2 (Homo sapiens) (UniProt P04626). The conditions noted are these: at 0.1 µM.
The target is the same in experiment [17]. As to conditions: at 1 µM.
Experiment [18] deals with Receptor tyrosine-protein kinase erbB-4 (Homo sapiens) (UniProt Q15303). As to conditions: at 0.1 µM.
The target is the same in experiment [19]. As to conditions: at 1 µM.
Experiment [20] has as its target Tyrosine-protein kinase Fer (Homo sapiens) (UniProt P16591). As to conditions: at 0.1 µM.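 Note: reported figures are averaged percent inhibition of FER.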

Sequence of Receptor tyrosine-protein kinase erbB-2 (Homo sapiens) (P04626 whole entry): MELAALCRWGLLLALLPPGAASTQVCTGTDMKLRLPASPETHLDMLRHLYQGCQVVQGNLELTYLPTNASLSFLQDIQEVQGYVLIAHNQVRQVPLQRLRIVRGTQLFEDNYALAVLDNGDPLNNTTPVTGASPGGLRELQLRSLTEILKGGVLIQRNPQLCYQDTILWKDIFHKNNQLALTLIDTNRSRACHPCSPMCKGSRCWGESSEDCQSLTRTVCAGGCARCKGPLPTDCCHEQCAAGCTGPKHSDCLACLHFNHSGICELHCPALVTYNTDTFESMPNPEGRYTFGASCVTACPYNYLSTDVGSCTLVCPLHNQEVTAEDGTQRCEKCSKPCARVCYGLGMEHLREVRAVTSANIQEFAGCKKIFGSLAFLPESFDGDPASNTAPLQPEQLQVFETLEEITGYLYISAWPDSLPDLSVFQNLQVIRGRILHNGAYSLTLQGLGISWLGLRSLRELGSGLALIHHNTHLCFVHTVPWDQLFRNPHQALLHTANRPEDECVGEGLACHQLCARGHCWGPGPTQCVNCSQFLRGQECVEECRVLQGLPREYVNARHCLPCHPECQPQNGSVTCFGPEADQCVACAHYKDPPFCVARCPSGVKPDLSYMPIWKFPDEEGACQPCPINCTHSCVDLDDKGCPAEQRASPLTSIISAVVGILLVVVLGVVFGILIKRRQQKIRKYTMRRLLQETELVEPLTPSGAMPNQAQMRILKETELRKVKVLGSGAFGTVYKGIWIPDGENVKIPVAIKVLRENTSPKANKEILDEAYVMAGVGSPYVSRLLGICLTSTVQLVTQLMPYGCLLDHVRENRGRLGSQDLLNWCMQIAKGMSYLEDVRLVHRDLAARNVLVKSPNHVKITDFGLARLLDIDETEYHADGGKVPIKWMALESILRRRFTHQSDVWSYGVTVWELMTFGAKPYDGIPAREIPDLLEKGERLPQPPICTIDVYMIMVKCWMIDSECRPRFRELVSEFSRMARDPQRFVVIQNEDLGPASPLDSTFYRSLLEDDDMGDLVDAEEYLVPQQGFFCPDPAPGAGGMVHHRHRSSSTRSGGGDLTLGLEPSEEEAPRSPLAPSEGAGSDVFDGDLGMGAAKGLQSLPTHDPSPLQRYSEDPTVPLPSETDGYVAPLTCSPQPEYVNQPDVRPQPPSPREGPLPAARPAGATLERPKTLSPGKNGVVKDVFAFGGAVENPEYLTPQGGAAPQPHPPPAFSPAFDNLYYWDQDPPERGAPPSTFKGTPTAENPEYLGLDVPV
Sequence of Receptor tyrosine-protein kinase erbB-4 (Homo sapiens) (Q15303 whole entry): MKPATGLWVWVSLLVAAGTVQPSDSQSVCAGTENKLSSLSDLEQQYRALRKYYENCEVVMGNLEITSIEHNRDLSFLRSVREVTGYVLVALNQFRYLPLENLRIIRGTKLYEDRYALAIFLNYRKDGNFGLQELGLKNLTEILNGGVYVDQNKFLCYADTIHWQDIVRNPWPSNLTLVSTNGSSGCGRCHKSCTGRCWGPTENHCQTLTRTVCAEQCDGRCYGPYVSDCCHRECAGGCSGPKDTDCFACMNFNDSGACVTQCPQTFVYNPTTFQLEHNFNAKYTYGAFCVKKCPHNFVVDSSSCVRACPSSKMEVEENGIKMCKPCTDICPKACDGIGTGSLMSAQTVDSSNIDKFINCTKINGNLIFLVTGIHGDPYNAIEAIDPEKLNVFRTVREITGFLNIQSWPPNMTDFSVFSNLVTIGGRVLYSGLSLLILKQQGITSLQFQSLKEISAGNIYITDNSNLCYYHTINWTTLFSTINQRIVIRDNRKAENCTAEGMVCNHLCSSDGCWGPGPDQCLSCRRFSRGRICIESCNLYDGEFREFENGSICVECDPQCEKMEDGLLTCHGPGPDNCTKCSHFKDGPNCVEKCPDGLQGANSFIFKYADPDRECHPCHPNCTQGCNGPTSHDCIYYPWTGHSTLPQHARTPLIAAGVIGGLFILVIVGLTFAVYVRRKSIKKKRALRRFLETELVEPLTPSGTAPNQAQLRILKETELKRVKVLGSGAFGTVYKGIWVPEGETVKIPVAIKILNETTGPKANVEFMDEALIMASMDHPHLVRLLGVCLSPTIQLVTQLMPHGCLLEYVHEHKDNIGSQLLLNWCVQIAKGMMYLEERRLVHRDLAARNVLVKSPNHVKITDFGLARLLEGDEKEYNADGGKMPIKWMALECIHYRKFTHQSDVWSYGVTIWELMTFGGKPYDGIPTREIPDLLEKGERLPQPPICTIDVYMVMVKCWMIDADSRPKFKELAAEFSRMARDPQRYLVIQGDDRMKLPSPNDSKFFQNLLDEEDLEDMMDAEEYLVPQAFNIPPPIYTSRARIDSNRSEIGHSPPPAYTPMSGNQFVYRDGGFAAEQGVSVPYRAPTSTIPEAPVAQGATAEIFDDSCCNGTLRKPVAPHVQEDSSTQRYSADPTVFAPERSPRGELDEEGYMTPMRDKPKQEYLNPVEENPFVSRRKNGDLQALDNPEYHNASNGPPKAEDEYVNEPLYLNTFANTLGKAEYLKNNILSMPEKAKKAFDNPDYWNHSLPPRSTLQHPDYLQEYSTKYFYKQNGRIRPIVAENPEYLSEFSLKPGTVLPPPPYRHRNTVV
Sequence of Ephrin type-A receptor 4 (Homo sapiens) (P54764 whole entry): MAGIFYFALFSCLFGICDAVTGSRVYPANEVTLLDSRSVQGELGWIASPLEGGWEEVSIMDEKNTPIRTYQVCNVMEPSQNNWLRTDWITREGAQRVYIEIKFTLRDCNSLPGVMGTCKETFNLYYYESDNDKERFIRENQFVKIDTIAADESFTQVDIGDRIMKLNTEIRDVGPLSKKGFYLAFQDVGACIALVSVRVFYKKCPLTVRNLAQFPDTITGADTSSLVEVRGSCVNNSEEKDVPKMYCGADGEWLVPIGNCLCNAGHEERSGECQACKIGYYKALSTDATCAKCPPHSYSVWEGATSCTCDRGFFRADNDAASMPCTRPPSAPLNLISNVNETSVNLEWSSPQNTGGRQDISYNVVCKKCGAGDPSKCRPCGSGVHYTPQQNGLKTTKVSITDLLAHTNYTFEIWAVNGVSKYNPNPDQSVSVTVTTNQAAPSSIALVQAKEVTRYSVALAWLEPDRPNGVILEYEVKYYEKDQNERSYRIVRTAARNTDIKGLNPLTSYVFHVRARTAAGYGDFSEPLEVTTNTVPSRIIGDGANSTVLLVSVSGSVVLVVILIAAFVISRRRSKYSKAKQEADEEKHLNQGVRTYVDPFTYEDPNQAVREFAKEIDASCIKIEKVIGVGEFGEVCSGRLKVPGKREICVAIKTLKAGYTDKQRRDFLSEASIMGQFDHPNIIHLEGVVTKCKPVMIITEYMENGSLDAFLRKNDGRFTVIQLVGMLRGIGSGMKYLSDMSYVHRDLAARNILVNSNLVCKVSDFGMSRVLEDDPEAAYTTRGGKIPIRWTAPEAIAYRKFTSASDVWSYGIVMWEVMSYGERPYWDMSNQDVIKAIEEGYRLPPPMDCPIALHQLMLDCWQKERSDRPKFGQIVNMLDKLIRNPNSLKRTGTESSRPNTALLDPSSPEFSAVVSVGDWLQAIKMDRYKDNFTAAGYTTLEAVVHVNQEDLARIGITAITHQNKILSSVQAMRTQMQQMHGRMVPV
Sequence of Tyrosine-protein kinase Fer (Homo sapiens) (P16591 whole entry, looked up): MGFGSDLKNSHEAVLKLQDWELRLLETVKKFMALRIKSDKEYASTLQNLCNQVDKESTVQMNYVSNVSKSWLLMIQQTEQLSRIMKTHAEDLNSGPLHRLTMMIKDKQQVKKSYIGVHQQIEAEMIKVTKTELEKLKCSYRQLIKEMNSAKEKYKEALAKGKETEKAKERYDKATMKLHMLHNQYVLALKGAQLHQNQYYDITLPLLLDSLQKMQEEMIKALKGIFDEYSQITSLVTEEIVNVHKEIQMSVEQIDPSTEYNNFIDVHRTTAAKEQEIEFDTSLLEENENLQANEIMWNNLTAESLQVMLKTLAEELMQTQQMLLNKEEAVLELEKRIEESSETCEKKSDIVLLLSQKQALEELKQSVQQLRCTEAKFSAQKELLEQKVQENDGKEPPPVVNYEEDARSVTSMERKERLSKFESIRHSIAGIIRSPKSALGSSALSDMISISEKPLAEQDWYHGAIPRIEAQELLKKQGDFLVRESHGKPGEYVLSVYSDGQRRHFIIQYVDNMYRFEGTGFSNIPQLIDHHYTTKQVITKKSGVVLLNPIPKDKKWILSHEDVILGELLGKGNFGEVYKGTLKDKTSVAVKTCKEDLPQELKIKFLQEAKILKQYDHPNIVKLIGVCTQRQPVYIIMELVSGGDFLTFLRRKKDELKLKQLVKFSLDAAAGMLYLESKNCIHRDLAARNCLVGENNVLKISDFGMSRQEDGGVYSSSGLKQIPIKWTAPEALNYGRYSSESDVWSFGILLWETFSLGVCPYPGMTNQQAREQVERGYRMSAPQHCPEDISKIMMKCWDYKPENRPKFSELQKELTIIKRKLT

As a reminder, the inhibition is the drop in the measured response relative to a control, in per cent. For `CN1CCN(CCCNc2nc3ccc(Oc4ccc(NC(=O)Nc5cc(C(F)(F)F)ccc5F)cc4)cc3[nH]2)CC1`, the inhibition in experiment [1] is -2.83%; in experiment [2] it was -0.44%; in experiment [3] it was -4.26%; in experiment [4] it was -3.26%; in [5] it was 2.37%; in experiment [6], -0.6%. Further, the inhibition was -0.47% in experiment [7]; 6.02% in experiment [8]; 25.9% in [9]; 9.54% in experiment [10]; 58.8% in experiment [11]; -3.09% in [12]. In addition, the inhibition in experiment [13] was -6.41%; in [14], -1.44%; in experiment [15] it was 16.4%; in [16] it was -2.7%; in experiment [17], -2.07%; in experiment [18], 3.38%. Besides, the inhibition in experiment [19] is 2.56%; in [20] it was 3.88%.

In the case of `CS(=O)(=O)CCNCc1cc(-c2cc3c(Nc4ccc(OCc5cccc(F)c5)c(Cl)c4)ncnc3s2)cs1`, the inhibition was 6.23% in [1]; 1.25% in [2]; 6.55% in experiment [3]; 0.54% in experiment [4]; -0.67% in experiment [5]; 1.87% in experiment [6]. For the same compound, the inhibition in [7] came out at 2.18%; in [8], 8.11%; in experiment [9], 10.4%; in [10], 12.3%; in experiment [11] it was 7.92%; in experiment [12] it was 0.62%. Besides, the inhibition in [13] was 4.6%; in [14], -0.19%; in experiment [15], 2.96%; in [16] it was 3.61%; in experiment [17], 60.2%; in experiment [18], 22.7%. Besides, the inhibition in experiment [19] was found to be 76.7%; in experiment [20] it was 2.65%.

Take `Fc1ccc(-c2ncn(CCCN3CCOCC3)c2-c2ccncc2)cc1`: the inhibition in [1] is -1.55%; in experiment [2], -3.9%; in experiment [3], 1.72%; in experiment [4] it was 0.95%; in experiment [5], 1.3%; in [6] it was 1.04%. Also, the inhibition is 0.84% in [7]; 1.1% in experiment [8]; -5.4% in experiment [9]; -4.85% in [10]; -5.28% in experiment [11]; 2.51% in [12]. For the same compound, the inhibition in [13] was -2.79%; in experiment [14], 0.93%; in experiment [15] it was -0.14%; in experiment [16], -0.2%; in [17], -6.58%; in experiment [18], 4.44%. The inhibition is 4.14% in experiment [19] and 0.26% in experiment [20].
